PLK1 PBD block – blocks phosphopeptide binding to human PLK1 polo-box domain; 360,000 tested, 2.8% active; Potency, µM, usual class: inhibitors; P53350; Plk1 PBD binding of FITC phosphopeptide, fluorescence polarization; further: series mostly up to about 57 µM; nearly all actives have a fitted effect of over 65% in size
Target sequence (P53350 whole entry, looked up, the tested form may be a part): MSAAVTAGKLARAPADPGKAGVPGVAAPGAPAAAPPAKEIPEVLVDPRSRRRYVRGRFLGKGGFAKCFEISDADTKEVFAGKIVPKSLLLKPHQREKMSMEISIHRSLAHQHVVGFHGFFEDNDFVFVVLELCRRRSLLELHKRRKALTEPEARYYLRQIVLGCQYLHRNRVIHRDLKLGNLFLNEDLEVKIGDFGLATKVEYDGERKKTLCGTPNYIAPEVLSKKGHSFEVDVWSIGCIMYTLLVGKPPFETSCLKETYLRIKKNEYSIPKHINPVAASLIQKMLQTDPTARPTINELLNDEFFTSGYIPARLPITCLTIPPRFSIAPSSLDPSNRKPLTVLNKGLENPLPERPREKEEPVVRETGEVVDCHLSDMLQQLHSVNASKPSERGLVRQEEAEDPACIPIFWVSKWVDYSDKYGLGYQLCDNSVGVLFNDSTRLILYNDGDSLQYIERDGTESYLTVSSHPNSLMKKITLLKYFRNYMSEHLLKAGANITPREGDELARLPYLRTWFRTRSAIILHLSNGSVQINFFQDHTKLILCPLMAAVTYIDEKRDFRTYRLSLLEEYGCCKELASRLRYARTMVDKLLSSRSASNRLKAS
HP1b chromo inh – HP1-beta chromodomain-methylated histone interaction inhibition. P83916. AlphaScreen HP1-beta / biotin-H3K9me3 peptide binding. Potency, µM (series often up to 114 µM), actives largely listed as inhibitors. 390,000 tested, 0.56% active. AID 540317; further: nearly all actives have a fitted effect of over 70% in size
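HP1-beta protein (50 nM final) preincubated 30 min at room temperature with biotinylated H3(1-18)K9me3 peptide (50 nM) in PBS pH 7.4, 0.01% Tween-20, then compound added for 30 min. AlphaScreen streptavidin donor/nickel chelate acceptor beads (10 ug/mL final), 30 min dark, luminescence read.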
JMJD2A Tudor inh – JMJD2A Tudor domain (human) inhibition. O75164. AlphaScreen JMJD2A-Tudor / H3K4me3 peptide binding. Potency, µM (top dose mostly 114 µM), actives largely listed as inhibitors. 390,000 tested, 4.4% active; further: nearly all actives have a fitted effect of over 50% in size
Sfp inh – inhibitors of Bacillus subtilis Sfp phosphopantetheinyl transferase | Biochemical Sfp PPTase activity, qHTS | AID 1490 | Potency, µM, most hits filed as inhibitors | Q9F4F7 | 310,000 tested, 3.5% active;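 further: the enzyme is Sfp with the accession as filed and its product quenches rhodamine fluorescence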
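Reaction rates are the 30-min fluorescence difference (ex 525, em 598 nm) in wells containing 15 nM Sfp, 5 uM rhodamine-CoA and 12.5 uM BHQ-2-YbbR at pH 7.6 with 10 mM MgCl2.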
G9a block – inhibitors of human histone lysine methyltransferase G9a | Potency, µM (titrated, usually from 102 µM), most hits filed as inhibitors | 350,000 tested, 8.8% active | G9a H3K9 monomethylation, AlphaScreen, 2 h; further: nearly all actives have a fitted effect of over 75% in size
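AlphaScreen read-out: biotin-H3K9 peptide (500 nM) methylation by 20 nM enzyme with 20 uM SAM, 2 h at room temperature after 15 min compound preincubation; anti-monomethyl H3K9 antibody plus donor/acceptor beads, 10 min dark.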
BAZ2B inh – blocks human BAZ2B | AlphaScreen BAZ2B-H3K14Ac peptide displacement | AID 504333 | Q9UIF8 | Potency, µM (highest dose often 114 µM), actives largely listed as inhibitors | 360,000 tested, 4.4% active; further: nearly all actives have a fitted effect of over 60% in size
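AlphaScreen displacement of biotin-H3(5-23)K14Ac peptide (50 nM final) from BAZ2B (50 nM final) in PBS pH 7.4, 0.01% Tween-20; complex preformed 30 min RT, then compounds (top 110 uM) 30 min RT, beads 20 min dark.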
Hits are given with their value; n = inactive; u = inconclusive; x = no result given; ! = not confirmed by another sample; [ ] = remark or other dose. The list is not random: actives were taken first. Their share in the collection is about 12%. The call rests on the fitted dose curve; in most records, active means well fitted curve in the direction sought with a large enough effect; inconclusive means small, poorly fitted or top-dose-only effect, or another doubt; inactive means no such curve, though single readings can be large; an effect the other way counts as inactive or inconclusive.

SMILES	PLK1 PBD block	HP1b chromo inh	JMJD2A Tudor inh	Sfp inh	G9a block	BAZ2B inh
O=C1C(Cl)=C(Nc2ccccc2O)C(=O)N1CCc1ccccc1	4.23µM	u	50.1µM	11.2µM	3.16µM	31.6µM
CC(S(=O)(=O)c1ccccc1)S(=O)(=O)c1ccccc1	n	x	x	x	x	x
O=C(CN1CCN(S(=O)(=O)c2ccc(Cl)cc2)CC1)Nc1ccc2c(c1)OCCO2	n	n	n[11.4 µM]	n	50µM	n
COc1cc(C2C(C(=O)c3ccc(C)o3)=C(O)C(=O)N2CCCn2ccnc2)cc(OC)c1OC (stereo unspecified)	n	n	n	n	x	u
Cc1ccc(-c2csc(-c3nc(-c4ccc(Br)s4)cs3)n2)cc1	x	n	n	x	n	n
CN1/C(=C\C(=O)Nc2ccc(Br)cc2)C(C)(C)c2ccccc21	n	n	n	n	n	u
Cn1nc(CC(=O)Nc2ccc3c(c2)OCCO3)c2ccccc2c1=O	n	n	n	n	n[12.7 µM]	n
CCOc1ccccc1NC(=O)c1nc(S(=O)(=O)Cc2cccc(C)c2)ncc1Cl	u	n	u	n	56.2µM!	n
CCCOc1ccc(CC(=O)NNC(=S)Nc2ccccc2)cc1Br	n	n	n	n	u	n
CCc1nnc(NC(=O)c2ccc(Br)c(S(=O)(=O)N3CCOCC3)c2)s1	n	n	n	n	n	n
CC1=NN(c2ccc(Cl)c(C(=O)O)c2)C(=O)C1	n	n	56.2µM	n	50.1µM	n
C[n+]1c(/C=C/c2ccc3c(c2)OCO3)ccc2ccccc21	n	n	u	n	u	u
COc1ccc(Cl)cc1Nc1nc(-c2cccnc2)cs1	n	n	n	n	x	u
Cc1cccc(NC(=S)NC2CCCCC2)n1	n	n	n	50µM	0.89µM	n
S=C(c1cccs1)N1CCN(c2ccccc2)CC1	n	u	u	x	x	x
O=C(NCc1n[nH]c(=S)n1Cc1ccccc1)c1ccccc1	u	n	u	n	n	n
O=C(O)Cn1nc(-c2ccccc2)cc1-c1ccccc1	21µM	n	u	n	x	n
Cc1ccc(NS(=O)(=O)c2cc(-c3cnc(C4CC4)o3)ccc2C)cc1Cl	x	n	u	x	n	n
CNC(=O)c1c(NC(=O)CCS(=O)(=O)c2ccccc2)sc2c1CCN(C(=O)OC)C2	n	n	n	x	50µM	n
COC(=O)c1c(NC(=O)/C=C/C(=O)O)sc(C)c1-c1ccc(C(C)C)cc1	38µM	n	n	n	u	u
O=C(NCCN1CCCC1)c1ccc(Cn2c(=S)[nH]c3cc4c(cc3c2=O)OCO4)cc1	n	n	40µM	n	u	n
CN(C)CCNC(=O)c1ccc2c(c1)N(Cc1c(F)cccc1Cl)C(=O)c1ccccc1S2	x	n	u	x	16µM	x
Cc1nnc(NCCc2ccccc2)[nH]c1=O	n	n	n	n	n	n
COc1ccc(Oc2ncc3nc(-c4ccc(F)cc4)c(=O)n(CCC#N)c3n2)cc1	x	x	x	n	n[0.501 µM]	x
Cc1cc(Br)cn2c(Cc3ccsc3)c(-c3ccco3)nc12	24µM	x	x	x	x	x
SMILES	PLK1 PBD block	HP1b chromo inh	JMJD2A Tudor inh	Sfp inh	G9a block	BAZ2B inh
Cc1ccc(C)c(OCC(=O)Nc2ccc(N3CCOCC3)cc2)c1	n	n	u	n	32µM	u
COc1ccc(Br)cc1CN1CCCCCC1	n	n	22µM	n	32µM	u
O=S(=O)(Nc1cccnc1)c1cccc2ccccc12	x	n	n	x	x	x
Cc1c2cnn(CC(=O)NC(C)C)c(=O)c2c(C)n1Cc1cccc(Cl)c1	x	n	n	x	n	n
O=[N+]([O-])c1ccc(Oc2ccc(Oc3ccc(C(F)(F)F)cn3)cc2)nc1	n	n	n	n	n	n
Cc1cc(/C=C2\SC(=O)N(C)C2=O)c(C)n1-c1ccc(S(N)(=O)=O)cc1	n	n	n	n	45µM	n
O=C1OC(/C(=C\Nc2cc(Cl)ccc2O)[N+](=O)[O-])c2ccccc21 (stereo unspecified)	n	u	u	n	10µM	45µM
O=C(c1ccco1)N1CCC2(CCCN(C(c3ccccc3)c3ccccc3)C2)CC1	x	x	x	n	n[12.7 µM]	x
COc1ccc(NC(=O)CSc2nnc(-c3ccccc3C)n2N)cc1OC	n	n	n	n	n	n
CCOC(=O)C1(C)NC(c2ccco2)C2C(=O)N(C)C(=O)C21 (stereo unspecified)	u	n	n	n	u	n
Cc1cccc(NS(=O)(=O)c2ccc3[nH]c(=O)cc(C(=O)OC(C)C(=O)Nc4ccc([N+](=O)[O-])cc4)c3c2)c1 (stereo unspecified)	n	n	u	n	45µM	n
Fc1ccc(C2=NNC(=NCc3ccccc3)SC2)cc1F	26.7µM	n	u	u	u	u
Cc1onc(-c2ccccc2)c1C(=O)N1CCCC1	n	n	n	n	n	50µM
COc1ccc(N2C(=O)C3CC(C)=C(C)CC3C2=O)c(OC)c1 (stereo unspecified)	n	n	n	n	n	n
CC1=C(C(N)=O)S(=O)(=O)c2ccccc21	21µM	n	u	n	n	n
Cc1cccc(Oc2nc3c(C)cccn3c(=O)c2/C=C(\C#N)c2nc3ccccc3s2)c1	x	n	n	x	n	n
CC(CN1CCN(C)CC1)OC(=O)c1ccccc1Cl (stereo unspecified)	u	n	79µM	n	50µM	u
CCCOc1ccc(C2C(C(=O)c3ccc(C)o3)=C(O)C(=O)N2Cc2ccco2)cc1 (stereo unspecified)	n	n	n	u	50.1µM	u
O=C(CN1CCN(c2ccc(Cl)cc2)CC1)NCc1ccccc1	n	n	n	n	n	n
CCOc1ccc(/C=C(\C#N)c2nc(-c3cc4ccccc4oc3=O)cs2)c(OCC)c1	x	n	n	x	u	n
Nc1ccc(N2CCOCC2)c(S(=O)(=O)Nc2cc(Cl)ccc2Cl)c1	n	n	u	n	35µM	n
CC(C)c1nc(=S)n(-c2ccccc2)[nH]1	n	n	6.3µM	n	10µM	n
Cc1ccc(S(=O)(=O)CNC(=S)c2cccc(Cl)c2)cc1	u	n	n	n	u	n
N#Cc1nccnc1S(=O)(=O)c1cccs1	27µM	n	n	7.1µM	4µM	n
CCOC(=O)N1CCN(S(=O)(=O)c2ccc(C(=O)Nc3nnc(C4CC4)o3)cc2)CC1	n	n	50µM	n	n	22µM
SMILES	PLK1 PBD block	HP1b chromo inh	JMJD2A Tudor inh	Sfp inh	G9a block	BAZ2B inh
CCOCCn1c(=O)c2c(nc3n2CCN3c2ccc(CC)cc2)n(C)c1=O	n	n	n	x	x	x
CCc1ccccc1NC(=S)NCC1CCN(c2ccc(OC)cc2)C1 (stereo unspecified)	u	13µM	35µM	n	u	22µM
CCCCc1nc2sc3c(=O)[nH]cnc3c2c2c1CCCC2	n	n	n	n	x	n
CCN(CCn1cccn1)C(=O)CCc1nnc(-c2ccc3c(c2)OCO3)o1	n	n	n	n	n	n
O=C(NN=C1CCN(Cc2ccccc2)CC1)c1ccccc1	n	n	7.94µM	n	n	n
FC(F)(F)c1ccccc1-n1c(-c2ccco2)n[nH]c1=S	n	n	n	n	16µM	n

Screening results: PubChem, National Center for Advancing Translational Sciences (NCATS)
